The text below walks through data of PubChem BioAssay (NCATS).

The nature of experiment [1]: Primary qHTS for inhibitors of nuclear receptor binding SET domain protein 2 (NSD2) in an isogenic RCH-ACV NSD2 p.E1099K mutant (9B) (AID 1645876; note: potency is the fitted concentration of half-maximal effect; nearly all actives have a fitted effect of over 70% in size). (In general: In qHTS, concentration-response curves come from the screen itself.)
A short description of experiment [2]: Primary qHTS for inhibitors of nuclear receptor binding SET domain protein 2 (NSD2) in an RCH-ACV wild type WT cells (2C) (AID 1645877). Note: potency is the fitted concentration of half-maximal effect; nearly all actives have a fitted effect of over 70% in size.
In experiment [3] the target is Glutathione peroxidase 1 (Homo sapiens) (UniProt P07203). The experiment is described as follows: Primary qHTS Assay for Inhibitors of Recombinant Selenoprotein Glutathione Peroxidase 1 (GPX1) (AID 1845191). Note: nearly all actives have a fitted effect of over 65% in size. An outline of the steps: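 NADPH consumption tracked by fluorescence at 340/450 nm between t=0 and t=15 min, room temperature. Final mix: 10 nM GPX1, 100 nM glutathione reductase, 1 mM GSH, 0.5 mM NADPH, 0.5 mM cumene hydroperoxide, 0.01% BSA; 30 min compound–enzyme preincubation.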
Chain of Glutathione peroxidase 1 (Homo sapiens) (P07203 whole entry, looked up): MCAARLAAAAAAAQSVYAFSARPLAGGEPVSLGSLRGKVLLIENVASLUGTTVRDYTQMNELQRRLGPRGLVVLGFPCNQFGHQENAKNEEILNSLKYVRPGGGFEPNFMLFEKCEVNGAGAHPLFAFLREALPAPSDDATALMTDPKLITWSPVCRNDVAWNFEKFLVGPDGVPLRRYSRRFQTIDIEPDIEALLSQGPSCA

In experiment [4] the target is Phospholipid hydroperoxide glutathione peroxidase GPX4 (Homo sapiens) (UniProt P36969). Nature of the experiment: Primary qHTS Assay for Inhibitors of Recombinant Selenoprotein Glutathione Peroxidase 4 (GPX4) (AID 1845192). Note: % is set by controls: 0 for no effect and ±100 for the full control effect; nearly all actives have a fitted effect of over 65% in size. The settings on record: outcome: dose series up to 50 µM unless noted. An outline of the steps:
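NADPH consumption followed by fluorescence at 340/450 nm, t=0 and after 15 min at room temperature. Reaction started with cumene hydroperoxide (0.5 mM final) after 30 min compound–GPX4 preincubation; final 200 nM GPX4, 100 nM GR, 1 mM GSH, 0.5 mM NADPH.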

The nature of experiment [5]: qHTS drug screen for cell cycle checkpoint inhibitors in PARPi-resistant BRCA-mutant ovarian cancer cell lines. (AID 1963452; calls by dose curve). Particulars: PEO1/OlaR viability, CellTiter-Glo luminescence, 96 h, stronger effect = lower value. In outline: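 PEO1, PEO4 and PEO1/OlaR ovarian cancer cells, 600 per well, exposed 96 h at 37C to a dilution series. Viability read by CellTiter-Glo luminescence, normalized to DMSO and empty wells; activity summarized as Z-AUC.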

Experiment [6] can be described thus: qHTS assay to identify inhibitors of the type 1 interferon - major histocompatibility complex class I in skeletal muscle: Counter screen cell viability and HiBit confirmation (AID 1347412). For activity change, negative = inhibition: % is set by controls: 0 for no effect and ±100 for the full control effect. Note: nearly all actives have a fitted effect of over 60% in size. Note: potency is the fitted concentration of half-maximal effect. Particulars: iHSKM muscle cells + IFN-b, HiBiT or CellTiter-Glo, 24 h. An outline of the steps:
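Luminescence read-out: Nano-Glo HiBiT lytic signal from C-terminally HiBiT-tagged HLA-B in CRISPR-edited human myoblasts, plus CellTiter Glo ATP as viability counter screen. IFN-beta 4.0 ng/ml; 24 hrs treatment at 37 C, 5% CO2.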

Experiment [7] is described as follows: Validation of Assay for Modulators of Lamin A Splicing (AID 1459; active = well fitted curve in the direction sought with a large enough effect in the signal ratio; the % refers to the signal ratio;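 note: cells exposed to compound for two days before reading; 0% is about no effect; ratio rise marks activators and ratio drop marks inhibitors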). In outline: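 HeLa S3 lamin A-EGFP/DsRed2 stable clone, 600 cells/well, Opti-MEM 2% FBS; compounds by pin tool; 48 hrs, 37 °C/5% CO2; Acumen 488 nm scan, objects 10-100 um; GFP/RFP intensity ratio.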
Experiment [8] addresses DNA repair nuclease/redox regulator APEX1 (Homo sapiens) (UniProt P27695). Nature of the experiment: qHTS Validation Assay for Inhibitors of the Human Apurinic/apyrimidinic Endonuclease 1 (APE1) (AID 1705;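 note: TAMRA fluorescence gain over two minutes as APE1 cuts a quenched THF abasic duplex; % is set by controls: 0 for no effect and ±100 for the full control effect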). An outline of the steps:
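qHTS, 1536-well. APE1 + cpd 15 min RT → 50 nM TAMRA/BHQ-2 THF-abasic dsDNA substrate → kinetic fluorescence, 3 reads/60 s; delta(read3−read1) = reaction progress. No-enzyme buffer = negative control.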

The nature of experiment [9]: Counterscreen for APE1 Inhibitors: Fluorescent Dye Displacement Validation Assay (AID 1707).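 Note: plate controls were ThO with dsDNA and no compound for no effect and ThO without dsDNA for full effect.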 An outline of the steps: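 Counterscreen flags promiscuous DNA binders: compounds displacing ThO from duplex DNA (abasic THF site, 50 nM) reduce 540 nm emission (480 nm excitation). ThO 250 nM final; Tris-HCl pH 7.5 with NaCl, MgCl2 and Tween-20.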
(In general: The purpose of a counterscreen is to sort out artefacts and off-target activity.)

Experiment [10] deals with Endonuclease 4 (Escherichia coli (strain K12)) (UniProt P0A6C1). Nature of the experiment: Counterscreen for APE1 Inhibitors: qHTS Validation Assay for Inhibitors of Endonuclease IV (AID 1708). Note: % is set by controls: 0 for no effect and ±100 for the full control effect. In outline:
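Incision of a double-stranded 50 nM TAMRA/BHQ-2 abasic substrate was followed kinetically (525/598 nm, reads every 60 s) after 15 min enzyme–compound preincubation with 2 nM EndoIV in pH 7.5 Tris buffer with MgCl2, DTT and Tween-20; concentration-response format.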

The nature of experiment [11]: qHTS for differential inhibitors of proliferation of Plasmodium falciparum line GB4 (AID 1816).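 For activity change, negative = inhibition: 0% = vehicle DMSO and -100% = reference inhibitor.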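 Note: parasite growth measured after 72 h incubation.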 Note: potency is the fitted concentration of half-maximal effect. Particulars: Potency: Plasmodium falciparum GB4 proliferation inhibition.
The nature of experiment [12]: qHTS for differential inhibitors of proliferation of Plasmodium falciparum line D10 (AID 1877).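 For activity change, negative = inhibition: plate controls were vehicle wells for no effect and reference inhibitor wells for full effect.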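 Note: parasites grown with compound for 72 h before DNA staining.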 Note: potency is the fitted concentration of half-maximal effect.
A short description of experiment [13]: qHTS for differential inhibitors of proliferation of Plasmodium falciparum line Dd2 (AID 1882).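 Note: plate controls were DMSO vehicle for no effect and 0.29 µM artemisinin for full effect; nearly all actives have a fitted effect of over 65% in size.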 The settings on record: Potency: Plasmodium falciparum Dd2 proliferation inhibition. An outline of the steps:
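SYBR Green DNA fluorescence (ex 485, em 535 nm) after overnight lysis quantifies parasite growth; compound exposure lasted 72 h at 37 C on infected red cells at 2.5% hematocrit, 0.3% parasitemia (final). Artemisinin 0.29 uM and vehicle wells define normalization.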

Experiment [14] in a line: qHTS for differential inhibitors of proliferation of Plasmodium falciparum line W2 (AID 1883).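 For activity change, negative = inhibition: 0% = vehicle wells and -100% = control inhibitor wells.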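 Note: parasites grown with compound for 72 h before lysis and staining.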 Note: potency is the fitted concentration of half-maximal effect. Particulars: Potency: Plasmodium falciparum W2 proliferation inhibition.
Experiment [15] addresses Ferritin light chain (Equus caballus) (UniProt P02791). Nature of the experiment: qHTS Validation Assay for Identification of Novel General Anesthetics (AID 2323). Note: % is set by controls: 0 for no effect and ±100 for the full control effect. In outline:
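Fluorescence at 535 nm (excitation 380 nm) reported loss of 1-AMA binding to horse-spleen apoferritin (10 uM) in PBS with 50% saturated 1-aminoanthracene, after 10 min room-temperature incubation with compound; values from Hill fits of normalized response.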

Experiment [16] has as its target ATP-dependent DNA helicase Q1 (Homo sapiens) (UniProt P46063). The experiment is described as follows: qHTS Validation Assay for Inhibitors of RecQ-Like Dna Helicase 1 (RECQ1) (AID 2353).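 Note: plate controls were DMSO vehicle for no effect and enzyme-free control for full effect.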 In outline: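 RECQ1T1 50 nM; forked duplex (20 bp + 30-nt ss tails) 200 nM, ATP 2 mM final; pH 8.0, 2 mM MgCl2, 2.5 ug/ml poly(dI-dC); 15 min compound preincubation; discontinuous kinetic read over 2 h at RT.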

Experiment [17] can be described thus: Validation screen for small molecules that induce DNA re-replication in MCF 10A normal breast cells (AID 463097). Note: 0% is about no effect; nearly all actives have a fitted effect of over 60% in size. In outline: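 Image-based qHTS: normal breast cells are incubated with compound for 48 hr, stained with Hoechst, and scanned for total nuclear fluorescence. Compounds raising the fraction of nuclei with elevated DNA content count as re-replication inducers.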

The nature of experiment [18]: Quantitative high throughput screen for delayed death inhibitors of the malarial parasite plastid, 96 hour incubation (AID 488745).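 Note: luciferase-expressing P. falciparum in erythrocytes at 2% hematocrit and 0.1% parasitemia; % is set by controls: 0 for no effect and ±100 for the full control effect; nearly all actives have a fitted effect of over 70% in size.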 In outline: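 Readout is firefly luciferase luminescence from an integrated reporter in P. falciparum; lower signal marks inhibited growth. Cultures at 2% hematocrit and 0.1% parasitemia were treated with compound across two generations (96 h, 37 C, 5% CO2).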

Experiment [19] is described as follows: Quantitative high throughput screen for delayed death inhibitors of the malarial parasite plastid, 48 hour incubation (AID 488752). Note: % is set by controls: 0 for no effect and ±100 for the full control effect; nearly all actives have a fitted effect of over 65% in size. An outline of the steps:
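First, compound was pinned into RPMI 1640 medium containing 0.5% Albumax. Next, reporter-parasite-infected erythrocytes were added to 2% hematocrit and 0.1% parasitemia. After 48 h at 37 C under 5% CO2, luciferase detection reagent was added and luminescence read.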

The target of experiment [20] is M-phase phosphoprotein 8 (Homo sapiens) (UniProt Q99549). The experiment is described as follows: qHTS Validation Assay for Inhibitors for MPP8 Chromodomain Interactions with Methylated Histone Tails (AID 488949).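 Note: 50 nM MPP8 with 50 nM peptide preformed then compounds added for 30 min; AlphaScreen signal from MPP8 chromodomain bound to biotinylated H3K9me3 peptide; top concentration of the series differs between compounds; % is set by controls: 0 for no effect and ±100 for the full control effect; nearly all actives have a fitted effect of over 55% in size.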 An outline of the steps:
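50 nM MPP8 + 50 nM b-H3K9me3 peptide, PBS pH 7.4/0.01% Tween-20, 30 min RT; + cpd 30 min RT; + AlphaScreen donor/Ni-chelate acceptor beads 10 ug/mL final, 30 min dark; luminescence read.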

For experiment [21], the target named is Transient receptor potential cation channel subfamily V member 1 (Homo sapiens) (UniProt Q8NER1). The experiment is described as follows: HTS Assay for Compounds that Act as Enhancers of the Vanilloid Receptor 1 (AID 488979). Note: 0% is about no effect. An outline of the steps: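 Calcium influx kinetics via Fluo-8 (480/520 nm) in TRPV1-expressing cells, 2000/well cultured overnight at 35.5C. Compound-alone read 3 min (agonist phase), followed by EC20 capsaicin challenge for 2 min (enhancer phase).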

Experiment [22] deals with Thyrotropin-releasing hormone receptor (Homo sapiens) (UniProt P34981). The experiment is described as follows: qHTS for Small Molecule Agonists and Allosteric Enhancers of Human TRH Receptor: Validation Screen for Agonists (AID 493127;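 active = calcium activation more than 3 SD above the typical response in the agonist read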;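 note: intracellular calcium rise by fluo-8 fluorescence before TRH EC20 addition; 0% is about no effect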). The settings on record: TRH receptor agonist cell assay; at 2 µM; stronger effect = higher value. In outline:
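Compounds are added by online pintool to dye-loaded TRHR cells while fluorescence is recorded every second. A rise in calcium signal during the agonist read marks activation; a later 10 nM TRH addition (EC20) serves the separate enhancer mode.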

The target in experiment [23] is Galactokinase (Homo sapiens) (UniProt P51570). Nature of the experiment: qHTS Validation Assay for Inhibitors of Human Galactokinase (GALK) (AID 493189). Note: 0% is about no effect. In outline: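 5 nM GALK / 100 uM galactose / 35 uM ATP, 20 mM HEPES pH8.0, 5 mM MgCl2, 60 mM NaCl, 1 mM DTT, 0.01% BSA (final). RT 1 h; Kinase-Glo Plus luminescence.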
Chain of Galactokinase (Homo sapiens) (P51570 whole entry, looked up): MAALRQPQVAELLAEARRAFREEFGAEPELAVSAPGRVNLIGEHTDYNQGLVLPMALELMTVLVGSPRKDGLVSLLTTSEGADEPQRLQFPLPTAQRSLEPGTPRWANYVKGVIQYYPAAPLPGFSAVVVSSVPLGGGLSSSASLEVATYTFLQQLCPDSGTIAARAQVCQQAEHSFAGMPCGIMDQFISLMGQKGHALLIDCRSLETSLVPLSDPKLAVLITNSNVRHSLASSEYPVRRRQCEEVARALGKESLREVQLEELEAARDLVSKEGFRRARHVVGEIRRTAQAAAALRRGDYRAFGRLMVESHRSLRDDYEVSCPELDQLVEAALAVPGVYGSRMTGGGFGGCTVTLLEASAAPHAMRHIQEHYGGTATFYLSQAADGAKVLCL
Experiment [24] is described as follows: Validation screen for small molecules that induce DNA re-replication in SW480 colon adenocarcinoma cells (AID 504364). Note: 0% is about no effect. An outline of the steps:
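Image-based qHTS: compounds were incubated with SW480 cells for 48 hr, nuclei stained with Hoechst, and per-nucleus fluorescence intensity scanned to flag cells with excess DNA content.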

A short description of experiment [25]: qHTS for differential inhibitors of proliferation of Plasmodium falciparum line 7G8 (AID 1815).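 Note: parasite growth measured after three days of incubation; plate controls were vehicle wells for no effect and reference inhibitor wells for full effect.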
Experiment [26] can be described thus: qHTS for differential inhibitors of proliferation of Plasmodium falciparum line 3D7 (AID 1876).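 Note: parasite growth measured after three days of culture; 0% = vehicle wells and -100% = reference inhibitor wells.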
Experiment [27] can be described thus: qHTS for differential inhibitors of proliferation of Plasmodium falciparum line HB3 (AID 1886).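 Note: parasites grown with compound for 72 h before SYBR Green readout; plate controls were vehicle for no effect and reference inhibitor for full effect.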 The settings on record: Potency: Plasmodium falciparum HB3 proliferation inhibition.
The nature of experiment [28]: qHTS Assay for Modulators of Human Peripheral Myelin Protein 22 (PMP22) Expression/Activity (AID 1967; active = well fitted curve in the direction sought with a large enough effect in the signal ratio; the % refers to the signal ratio;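 note: 0% = untreated cells and 100% end not stated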). In outline: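 Luminescence ratio of Pmp22 promoter-driven green luciferase to EF-alpha-driven red luciferase, in engineered mouse MSC80 Schwann cells, served as read-out. Compounds were incubated 24h; untreated cells defined 0% Activity; curves were classified by r2, magnitude and activity.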

For experiment [29], the target named is Voltage-gated inwardly rectifying potassium channel KCNH2 (Homo sapiens) (UniProt Q12809). Nature of the experiment: qHTS Assay for Small Molecule Inhibitors of the Human hERG Channel Activity (AID 588834).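 Note: top concentration of the series differs between compounds; % is set by controls: 0 for no effect and ±100 for the full control effect; lower thallium flux fluorescence means stronger hERG block; nearly all actives have a fitted effect of over 50% in size.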 In outline: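 Step 1: BacMam hERG transduction of U2OS, 4 hrs RT. Step 2: overnight 37 °C, plate 2000 cells/well, 4 hr. Step 3: FluxOR load, compound 10 min, stimulate, read fluorescence.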
Chain of Voltage-gated inwardly rectifying potassium channel KCNH2 (Homo sapiens) (Q12809 whole entry, looked up): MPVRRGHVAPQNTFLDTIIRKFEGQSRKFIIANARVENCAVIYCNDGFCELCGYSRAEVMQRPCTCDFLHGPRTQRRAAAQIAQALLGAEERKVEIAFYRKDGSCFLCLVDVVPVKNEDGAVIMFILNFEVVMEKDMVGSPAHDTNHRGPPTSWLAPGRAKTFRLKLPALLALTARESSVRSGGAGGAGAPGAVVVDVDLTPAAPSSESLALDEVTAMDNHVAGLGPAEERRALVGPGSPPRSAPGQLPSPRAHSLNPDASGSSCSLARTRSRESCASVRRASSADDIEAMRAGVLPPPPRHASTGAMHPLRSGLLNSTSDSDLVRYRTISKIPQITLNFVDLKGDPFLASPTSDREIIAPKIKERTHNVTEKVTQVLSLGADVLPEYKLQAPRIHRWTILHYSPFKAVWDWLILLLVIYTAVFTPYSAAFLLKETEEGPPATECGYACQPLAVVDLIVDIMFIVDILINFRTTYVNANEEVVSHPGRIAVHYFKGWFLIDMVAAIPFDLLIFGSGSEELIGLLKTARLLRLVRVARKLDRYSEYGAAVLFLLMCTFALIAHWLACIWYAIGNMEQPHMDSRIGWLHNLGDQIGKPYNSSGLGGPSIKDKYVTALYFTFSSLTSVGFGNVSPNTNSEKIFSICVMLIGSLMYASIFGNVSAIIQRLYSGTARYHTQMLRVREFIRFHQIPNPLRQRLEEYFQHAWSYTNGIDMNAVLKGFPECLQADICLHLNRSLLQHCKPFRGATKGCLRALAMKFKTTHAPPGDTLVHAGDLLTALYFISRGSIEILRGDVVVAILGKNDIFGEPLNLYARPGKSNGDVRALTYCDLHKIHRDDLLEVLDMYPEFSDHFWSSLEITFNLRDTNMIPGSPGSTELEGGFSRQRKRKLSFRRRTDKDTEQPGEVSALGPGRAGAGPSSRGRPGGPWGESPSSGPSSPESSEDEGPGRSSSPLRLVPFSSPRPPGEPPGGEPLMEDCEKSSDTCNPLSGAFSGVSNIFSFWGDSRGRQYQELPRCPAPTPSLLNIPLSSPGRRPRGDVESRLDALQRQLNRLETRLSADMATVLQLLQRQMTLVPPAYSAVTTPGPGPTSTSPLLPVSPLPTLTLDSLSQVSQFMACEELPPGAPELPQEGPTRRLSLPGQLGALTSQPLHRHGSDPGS

The mark [30] stands for this setting: measured here: PEO1 parental Z-AUC.

Inconclusive results are not listed. Active and inactive are the calls of the source. Unless noted, calls come from the whole dose curve; as a rule, active = well fitted curve in the direction sought with a large enough effect; inconclusive = small, poorly fitted or top-dose-only effect, or another doubt; inactive = no such curve, though single readings can be large; an effect the other way counts as inactive or inconclusive.

Chain of Ferritin light chain (Equus caballus) (P02791 2-175 limits assumed): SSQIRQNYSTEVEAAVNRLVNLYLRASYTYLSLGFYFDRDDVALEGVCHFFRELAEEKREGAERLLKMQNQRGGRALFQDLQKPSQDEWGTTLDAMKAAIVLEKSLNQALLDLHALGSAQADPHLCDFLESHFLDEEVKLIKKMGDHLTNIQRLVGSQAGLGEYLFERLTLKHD
Chain of DNA repair nuclease/redox regulator APEX1 (Homo sapiens) (P27695 whole entry, looked up): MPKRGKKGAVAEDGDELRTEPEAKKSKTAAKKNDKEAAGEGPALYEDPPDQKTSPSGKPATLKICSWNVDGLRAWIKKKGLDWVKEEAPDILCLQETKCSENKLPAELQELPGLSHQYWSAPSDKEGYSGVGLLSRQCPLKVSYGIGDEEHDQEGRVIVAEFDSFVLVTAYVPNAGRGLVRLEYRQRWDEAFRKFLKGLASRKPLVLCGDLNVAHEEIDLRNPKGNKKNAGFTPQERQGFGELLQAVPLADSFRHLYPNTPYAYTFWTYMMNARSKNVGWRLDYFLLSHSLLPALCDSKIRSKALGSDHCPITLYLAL
Chain of Phospholipid hydroperoxide glutathione peroxidase GPX4 (Homo sapiens) (P36969 whole entry, looked up): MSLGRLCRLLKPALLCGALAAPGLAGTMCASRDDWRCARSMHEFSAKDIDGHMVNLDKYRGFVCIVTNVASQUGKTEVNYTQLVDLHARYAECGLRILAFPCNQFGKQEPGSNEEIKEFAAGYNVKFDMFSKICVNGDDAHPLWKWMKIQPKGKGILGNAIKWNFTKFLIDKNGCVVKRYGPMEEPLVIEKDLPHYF
Chain of Thyrotropin-releasing hormone receptor (Homo sapiens) (P34981 whole entry, looked up): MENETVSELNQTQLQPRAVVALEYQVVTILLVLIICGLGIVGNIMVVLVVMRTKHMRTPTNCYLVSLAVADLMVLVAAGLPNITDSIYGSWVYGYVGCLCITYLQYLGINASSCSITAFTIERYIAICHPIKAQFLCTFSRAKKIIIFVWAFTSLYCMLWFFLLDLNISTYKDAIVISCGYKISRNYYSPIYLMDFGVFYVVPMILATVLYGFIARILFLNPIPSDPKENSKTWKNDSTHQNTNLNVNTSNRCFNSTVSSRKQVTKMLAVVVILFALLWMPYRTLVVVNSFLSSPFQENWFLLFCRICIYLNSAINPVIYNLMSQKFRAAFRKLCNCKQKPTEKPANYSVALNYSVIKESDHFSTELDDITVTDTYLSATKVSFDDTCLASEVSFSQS
Chain of ATP-dependent DNA helicase Q1 (Homo sapiens) (P46063 whole entry, looked up): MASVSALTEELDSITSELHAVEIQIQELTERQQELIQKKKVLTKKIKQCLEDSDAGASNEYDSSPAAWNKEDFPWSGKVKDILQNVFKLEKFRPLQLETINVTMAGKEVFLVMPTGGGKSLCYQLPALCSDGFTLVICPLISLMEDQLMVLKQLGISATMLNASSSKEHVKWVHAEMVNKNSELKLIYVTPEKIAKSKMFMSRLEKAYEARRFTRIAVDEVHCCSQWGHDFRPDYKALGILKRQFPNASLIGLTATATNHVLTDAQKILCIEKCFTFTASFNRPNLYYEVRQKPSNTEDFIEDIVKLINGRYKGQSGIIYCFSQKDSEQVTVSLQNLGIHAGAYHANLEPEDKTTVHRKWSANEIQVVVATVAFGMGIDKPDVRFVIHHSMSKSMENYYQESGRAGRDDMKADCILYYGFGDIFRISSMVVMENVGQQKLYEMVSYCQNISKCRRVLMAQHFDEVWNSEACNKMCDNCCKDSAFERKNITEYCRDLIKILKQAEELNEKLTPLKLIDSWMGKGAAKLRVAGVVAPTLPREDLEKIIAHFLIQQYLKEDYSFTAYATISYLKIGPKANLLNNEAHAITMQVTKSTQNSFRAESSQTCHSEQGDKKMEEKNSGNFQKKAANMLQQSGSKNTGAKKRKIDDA
Chain of M-phase phosphoprotein 8 (Homo sapiens) (Q99549 whole entry, looked up): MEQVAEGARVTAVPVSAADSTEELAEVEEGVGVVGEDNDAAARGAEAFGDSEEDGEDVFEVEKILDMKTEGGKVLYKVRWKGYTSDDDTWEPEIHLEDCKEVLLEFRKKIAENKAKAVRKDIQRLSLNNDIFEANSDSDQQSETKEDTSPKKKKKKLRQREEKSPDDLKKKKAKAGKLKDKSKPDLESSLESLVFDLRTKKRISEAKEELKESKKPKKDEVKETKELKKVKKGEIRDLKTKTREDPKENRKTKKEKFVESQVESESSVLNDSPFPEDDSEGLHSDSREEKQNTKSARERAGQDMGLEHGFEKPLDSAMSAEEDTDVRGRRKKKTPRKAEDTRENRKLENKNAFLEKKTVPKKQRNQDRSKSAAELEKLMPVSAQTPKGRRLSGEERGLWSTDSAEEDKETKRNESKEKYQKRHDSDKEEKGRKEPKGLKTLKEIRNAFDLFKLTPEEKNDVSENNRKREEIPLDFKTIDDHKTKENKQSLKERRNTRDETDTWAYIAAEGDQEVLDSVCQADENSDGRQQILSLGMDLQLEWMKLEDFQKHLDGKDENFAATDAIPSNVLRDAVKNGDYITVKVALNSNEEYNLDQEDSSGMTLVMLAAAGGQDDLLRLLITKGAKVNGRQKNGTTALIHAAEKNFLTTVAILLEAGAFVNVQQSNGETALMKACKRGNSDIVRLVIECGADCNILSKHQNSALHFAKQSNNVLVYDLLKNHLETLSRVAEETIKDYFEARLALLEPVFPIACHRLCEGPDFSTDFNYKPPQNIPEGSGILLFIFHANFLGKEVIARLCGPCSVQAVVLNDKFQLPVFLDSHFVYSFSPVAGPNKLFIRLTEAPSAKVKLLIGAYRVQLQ

Take `COc1cc(N2CCN(C)CC2)ccc1Nc1ncc2c(n1)N(C)c1ccccc1C(=O)N2C`: the Potency in [1] and in [2] was 2.35 µM (active) throughout. For the same molecule, the Potency result in [3] and in experiment [4] was “inactive” each time. The Z-AUC was -0.347 (inactive) in experiment [5], 0.0513 in experiment [5] (setting [30]) and -0.152 in experiment [5] (measured here: PEO4 Z-AUC). Besides, the activity change, negative = inhibition in experiment [6] (Viability, at 45.9 µM (top of the series)) is 22.1% (inactive).

As to `O=c1cc(N2CCOCC2)oc2c(-c3ccc4c(c3)OCCO4)csc12`, the Potency in experiment [1] is 0.59 µM (active); in experiment [2], 0.59 µM (active); in experiment [6] (HiBiT), 14 µM (active). For the same molecule, the Potency entry in [3] and in [4] was “inactive” in each case. Besides, the Z-AUC in [5] was -0.839 (inactive); in experiment [5] (setting [30]), -0.602; in experiment [5] (measured here: PEO4 Z-AUC) it was -0.553.

For `CSc1nc(N)c2ncn([C@@H]3O[C@H](COP(=O)(O)OP(=O)(O)OP(=O)(O)O)[C@H](O)[C@H]3O)c2n1`, the molecule was called inactive in experiment [7], in [10], in experiment [15], in [17], in experiment [21] and in experiment [23]. Moreover, the molecule was called inactive in [24]. For the same molecule, the Potency result in [8], in [9], in [13], in [16], in [18] and in [19] was “inactive” throughout. Also, the Potency result in experiment [20] is “inactive”. Further, the Potency in experiment [11], in experiment [12] and in experiment [14] was 12.6 µM (active) each time. Further, in [22], the activation is 24.8% (inactive).

Consider `NC(=S)c1ccc[n+]([C@@H]2O[C@@H](COP(=O)([O-])OP(=O)(O)OC[C@H]3O[C@@H](n4cnc5c(N)ncnc54)[C@H](OP(=O)(O)O)[C@H]3O)C(O)C2O)c1` (stereo not given in full), for which the result in experiment [7], in [10], in experiment [28], in experiment [15], in experiment [17] and in [23] was inactive. For the same molecule, in experiment [24], the molecule was classed as inactive. For the same molecule, the Potency result in experiment [8], in experiment [9], in [25], in [11], in experiment [26] and in [12] was “inactive” each time. The Potency result in experiment [13], in [14], in experiment [27], in [16], in experiment [18] and in experiment [19] was “inactive” each time. In experiment [29], the Potency result was “inactive”. Also, in experiment [22], the activation is -0.0625% (inactive).
